# Data from PubChem BioAssay (NCI).
# About 83,000 compounds went through this panel and 20% of them were active in at least one assay; those are over-represented in the sample as a whole.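 Compound tested at a single concentration for 48 hours in 96-well plates; a percent growth value below 10 was scored as active.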 Values without a mark were called inactive. The source made the active and inactive calls.
# Key:
# Assay in all cases: NCI-60 one-dose screen, 48 h (100 = growth as untreated, 0 = no growth, -100 = all killed)
# DU-145 prostate = settings: 10 µM unless noted
# K-562 leukemia = settings: 10 µM unless noted
# MALME-3M melanoma = settings: 10 µM unless noted
# MDA-MB-231 breast = settings: 10 µM unless noted
# SF-268 CNS = settings: 10 µM unless noted
# SF-295 CNS = settings: 10 µM unless noted
# SF-539 CNS = settings: 10 µM unless noted
# UACC-257 melanoma = settings: 10 µM unless noted
# M14 melanoma = settings: 10 µM unless noted
# HCT-15 colon = settings: 10 µM unless noted
# HT29 colon = settings: 10 µM unless noted
# SNB-75 CNS = settings: 10 µM unless noted
# SNB-19 CNS = settings: 10 µM unless noted
# U251 CNS = settings: 10 µM unless noted
# PC-3 prostate = settings: 10 µM unless noted
# SK-MEL-5 melanoma = settings: 10 µM unless noted
# UACC-62 melanoma = settings: 10 µM unless noted
# LOX IMVI melanoma = settings: 10 µM
# SK-MEL-28 melanoma = settings: 10 µM unless noted
# RXF 393 renal = settings: 10 µM unless noted
SMILES,growth (DU-145 prostate),growth (K-562 leukemia),growth (MALME-3M melanoma),growth (MDA-MB-231 breast),growth (SF-268 CNS),growth (SF-295 CNS),growth (SF-539 CNS),growth (UACC-257 melanoma),growth (M14 melanoma),growth (HCT-15 colon),growth (HT29 colon),growth (SNB-75 CNS),growth (SNB-19 CNS) [%],growth (U251 CNS),growth (PC-3 prostate),growth (SK-MEL-5 melanoma),growth (UACC-62 melanoma),growth (LOX IMVI melanoma),growth (SK-MEL-28 melanoma) [%],growth (RXF 393 renal) [%]
Cn1c2ccccc2c2nnc(NCCCCO)nc21,103%,99.7%,98.3%,99.3%,91.1%,113%,92.6%,113%,88%,88.9%,102%,56.2%,94.7,103%,100%,94.4%,103%,89.1%,109,
O=[N+]([O-])c1c(Cl)ncnc1Cl,110%,109%,104%,120%,,,88.9%,86%,118%,100%,107%,87.7%,106,95.9%,90.3%,111%,110%,107%,105,108
NNc1ncnc2nc[nH]c12,36.6%,48.4%,120%,14.9%,83.7%,45.9%,101%,45.1%,48%,44.1%,53.7%,89.3%,96,72.2%,63%,71.9%,18.7%,30.9%,105,
O=S(=O)(O)c1cccnc1,122%,105%,90.1%,103%,103%,108%,95.8%,123%,,114%,117%,79.5%,96,113%,102%,103%,,108%,114,
NC(CCl)=NCC12CC3CC(CC(C3)C1)C2,-42.7% (active),-15.1% (active),25.4%,-15.8% (active),-3.73% (active),26.4%,-11% (active),-71.2% (active),-61.3% (active),9.53% (active),-13.6% (active),13.2%,22.2,6.8% (active),7.42% (active),5.92% (active),32.7%,-33.6% (active),55.3,
CC(CO)(CO)C(=O)O,105%,101%,90.4%,108%,104%,,97.9%,98.4%,103%,100%,102%,97.4%,105,102%,94.9%,97.3%,103%,97.9%,110,99.5
Cc1ccnc(Nc2nc3ccccc3[nH]2)n1,123%,97.8%,104%,109%,,102%,98%,105%,97%,101%,100%,109%,112,103%,101%,105%,113%,97.9%,115,116
C[n+]1c(/C=C\C=C\N2CCCCC2)sc2ccccc21,23.1%,-14.4% (active),-4.48% (active),17.7%,12.9%,-10.3% (active),4.51% (active),-44% (active),0.396% (active),57.7%,1.33% (active),14.4%,15.4,14.5%,2.78% (active),-59.7% (active),3.09% (active),14.1%,39.4,
O=C(O)CC1=CCCCC1,102%,102%,90.8%,98%,93.4%,95.2%,98.4%,100%,95.8%,98.1%,105%,89.6%,97.2,105%,96%,101%,98%,94.5%,95.5,
O=C(c1ccc(Cl)cc1)N1CCCCC1,115%,97.2%,109%,94.4%,104%,99.2%,98.5%,94%,104%,98.5%,101%,88.5%,93.7,94.7%,97.8%,100%,95%,97.6%,101,
Clc1ncnc2nc[nH]c12,91%,90.1%,106%,99%,95.8%,107%,86.4%,103%,97.5%,96.4%,107%,82.9%,96.4,103%,96.4%,98.9%,91.1%,95.1%,99.8,
Nc1nc2nnc(-c3ccccc3)c(-c3ccccc3)n2n1,98.8%,96.3%,125%,88.7%,103%,71%,80.9%,103%,127%,94.7%,97.4%,91.4%,80,111%,86.5%,86.5%,87.8%,87.6%,86.3,
CNc1ccccc1C(=O)N/N=C/C=C/c1ccccc1,14.9%,8.9% (active),31.5%,49.3%,34.9%,-0.27% (active),21.7%,39.1%,17.1%,33.8%,3.82% (active),-15.6% (active),53.9,,18.7%,18.2%,49.3%,14.7%,39.3,
O=C(O)c1cc(I)ccc1O,116%,114%,90.3%,110%,111%,105%,97.7%,104%,110%,101%,104%,81.8%,93.1,100%,104%,103%,,92%,113,
NS(=O)(=O)c1cc(=O)[nH]c(=O)[nH]1,114%,131%,90.7%,115%,110%,109%,111%,113%,102%,111%,108%,93.1%,106,98%,120%,107%,,93.4%,110,
S=c1nc2[nH]c3ccccc3c2n[nH]1,102%,106%,97.7%,86.6%,87.6%,72%,85.1%,107%,107%,97.3%,98.6%,103%,83.3,105%,82.3%,90.1%,87.1%,89.6%,91.7,
ON1CCCC1,113%,90.7%,106%,114%,106%,,108%,102%,104%,101%,95.3%,83.2%,103,100%,101%,109%,105%,94.8%,106,107
